# Data published in article PMC4552634, “A New Set of Chemical Starting Points with Plasmodium falciparum Transmission-Blocking Potential for Antimalarial Drug Discovery” (PLoS ONE, 2015).
# About 3,200 (25%) of roughly 13,000 compounds showed an effect of 50% or more. This is one part of the list.
# Tested on: P. falciparum stage V gametocytes
# Parameters: BacTiter-Glo ATP luminescence viability of purified stage V gametocytes in 384-well plates, per cent inhibition versus DMSO
# Settings: 48 h, 5 µM; inhibitor
row,SMILES,% Inhibition
1,CCOC(=O)c1c(C)n(C2CCCCCC2)c2cc(Br)c(O)cc12 [TCMDC-124588],-95.43%
2,Cc1[nH]c(C)c(-c2ccc(-c3ccccc3)nc2)c(=O)c1Br [TCMDC-136158],42.67%
3,CCCc1ccc(S(=O)(=O)NC2CCN(c3ccnc(Nc4ccc(OC)cc4)n3)C2)cc1 (stereo not drawn) [TCMDC-133613],30.72%
4,CCC1CN2CCc3c([nH]c4ccccc34)C2CC1CC1=NCCc2c1[nH]c1ccccc21 (stereo not drawn) [TCMDC-141998],9.363%
5,Cc1cc(=O)[nH]c(-n2nc(C)cc2NC(=O)CC(c2ccccc2)c2ccccc2)n1 [TCMDC-124944],-15.6%
6,O=C(Nc1ccc(Br)cc1)N(CCN1CCOCC1)CC(O)COCc1ccc(Cl)c(Cl)c1 (stereo not drawn) [TCMDC-141490],5.181%
7,CCOc1cc(O)c(-c2nc(N)ncc2-c2ccc3c(c2)OCCO3)cc1CC [TCMDC-125234],11.3%
8,COc1ccc(CC(Cc2ccc(OC)cc2)NCC(O)c2cccc(Cl)c2)cc1 (stereo not drawn) [TCMDC-131543],12.1%
9,COc1cccc(CNC(=O)c2cccc(-c3cccc(CN4CCC(N5CCCC5)CC4)c3)n2)c1 [TCMDC-134417],25.8%
10,CCN(CC)CCN(Cc1ccc(-c2ccc(C(F)(F)F)cc2)cc1)C(=O)Cn1c(CCc2cccc(C#N)c2)nc(=O)c2ccccc21 [TCMDC-140980],54.63%
11,Cc1cccc2[nH]c(-c3cccc(-c4cccc(NC(=O)C(C)CN(C)C)c4)c3)nc12 (stereo not drawn) [TCMDC-137110],-50.7%
12,COc1ccc2ncc(F)c(CCN3CCC(CNCc4cccc5c4OCO5)CC3)c2n1 [TCMDC-135851],-2.329%
13,CC(C(=O)N1CCCC1)N1CCN(S(=O)(=O)c2ccc(C(C)(C)C)cc2)CC1 (stereo not drawn) [TCMDC-125011],54.13%
14,Cn1ncc2c3c(CCN4CCC(NCc5ccc6c(c5)NC(=O)CO6)CC4)c(Cl)cnc3ccc21 [TCMDC-136023],91.21%
15,COc1ccccc1CNc1ccnc(N2CC(Oc3ccc(F)cc3)C2)n1 [TCMDC-135118],57.67%
16,COc1ccc(-c2ccc(S(=O)(=O)Nc3cc4c(cc3OC(C)C)CCNCC4)cc2)cc1 [TCMDC-141481],37.39%
17,O=C(Nc1cccc(Cl)c1)N(CCCn1ccnc1)Cc1csc(-c2ccc(CNCc3ccccc3)cc2)n1 [TCMDC-141796],19.94%
18,CCCc1cn2c3c(cc(C(=O)N[C@@H](Cc4ccccc4)[C@H](O)CNC4CCOCC4)cc13)N(CC)S(=O)(=O)CC2 [TCMDC-135774],46.67%
19,Cc1cc(OCCCN2CCCCC2)ccc1NC(=O)COc1ccc(Cl)cc1C(=O)c1cc(Cl)cc(C#N)c1 [TCMDC-134725],48.49%
20,COc1cc(-c2nc(-c3ccccc3)c(-c3ccc([N+](=O)[O-])cc3)[nH]2)cc(OC)c1O [TCMDC-125529],-60.07%
21,COc1ccc(C=NNc2cc(C)nc3ccc(OC)cc23)c(OC)c1 [TCMDC-123955],105.7%

row,SMILES,% Inhibition
1,Cc1ccc(-c2[nH]n3c(=O)c4c(nc3c2C)CCCC4)cc1 [TCMDC-124479],75.27%
2,C[C@@H](CC1CCCCC1)OC(=O)N[C@H]1CCN(C#N)C1 [TCMDC-138496],45.07%
3,O=C(/C=C/c1ccc(Cl)c(Cl)c1)NCCCCCN1CCCC(c2c[nH]c3ccccc23)C1 (stereo not drawn) [TCMDC-139481],8.151%
4,FC(F)(F)c1ccc(NC(=S)N2CCC(CCN3CCC(c4c[nH]c5ccccc45)CC3)CC2)cc1 [TCMDC-140188],107.1%
5,COc1cc(Nc2nccc(N3CCC(NC(=O)Nc4ccc5c(c4)OCO5)C3)n2)cc(OC)c1OC (stereo not drawn) [TCMDC-133629],-90.76%
6,Clc1ccccc1CN1CCC(NCc2cccc(-n3ccnc3)c2)CC1 [TCMDC-141672],86.45%
7,O=S(=O)(NCCN1CCCC1)c1ccc(-c2cccc(CNCCc3cccs3)c2)s1 [TCMDC-132376],19.55%
8,Cc1cccc2[nH]c(-c3ccc(-c4ccc(CN5CCCC(N)C5)cc4)cc3)nc12 (stereo not drawn) [TCMDC-133863],93.4%
9,CC1(C)N=C(N)N=C(N)N1CCc1ccccc1 [TCMDC-125516],9.542%
10,Cc1cc(C(=O)Nc2ccc(C)c(-c3nc(N(C(=O)c4ccc(F)c(C)c4)C4CCNCC4)nc4c3ccc(=O)n4-c3c(F)cccc3F)c2)ccc1F [TCMDC-135913],55.46%
11,CCOC(=O)/C(=N\OC(C)(C)C(=O)NCc1ccc(O)c(O)c1)c1csc(NC(c2ccccc2)(c2ccccc2)c2ccccc2)n1 [TCMDC-132099],-13.25%
12,c1ccc(-n2cncn2)cc1 [TCMDC-124291],2.88%
13,COc1ccc2nccc([C@@H](O)CN3CCC(NC(=O)c4ccc(-c5ccc(C#N)cc5)cc4)CC3)c2c1 [TCMDC-141001],7.804%
14,CC(=O)N[C@H](C(=O)Nc1ccc(-c2cccc(-c3nc4c(C)cccc4[nH]3)c2)cc1)C(C)C [TCMDC-136853],-50.38%
15,Cc1ccc2[nH]c(-c3ccc(/C=C/C(=O)NC4CCN(Cc5ccccc5)CC4)cc3)nc2c1C [TCMDC-140451],-45.16%
16,COc1ccc2c(C)cc(NCCCN(C)C)nc2c1 [TCMDC-124046],8.685%
17,COc1ccc(Cn2cncc2CN(CCC(C)C)C(=O)c2ccc(Cl)nc2Cl)cc1 [TCMDC-132536],21.31%
18,CN1CCN(CCCNCc2ccc(Nc3nccc(Nc4ccc(Oc5ccccc5)cc4)n3)cc2)CC1 [TCMDC-138621],88.79%
19,NC1CCN(Cc2cccc(-c3cccc(-c4nc5ccccc5[nH]4)c3)c2)C1 (stereo not drawn) [TCMDC-133875],72.93%
20,CCCCCCCNC(=O)NCC1CCCN(CCCCCNC(=O)/C=C/c2ccc(Cl)c(Cl)c2)C1 (stereo not drawn) [TCMDC-139518],11.83%
21,Cc1ccc(NC(=O)c2cccc(N3CCN(c4ccncc4)CC3)c2)cc1F [TCMDC-135124],-11.57%

row,SMILES,% Inhibition
1,CCC(=O)c1c(C)n(-c2ncnc3c2nc(C)n3-c2ccc(C)cc2C)c2ccccc12 [TCMDC-136513],51.77%
2,CC(C)c1ccc(CN2CCC(NC(=O)c3ccc(-c4ccccc4F)s3)CC2)cc1 [TCMDC-134345],-26.31%
3,Fc1ccc2[nH]c(-c3cccc(-c4cccc(CNCc5cnn(-c6ccccc6)n5)c4)c3)nc2c1.O=C(O)C(F)(F)F [TCMDC-132976],-2.641%
4,COc1ccc(C(=O)NCC(C)(C)c2nc(-c3ccc(Cl)c(O)c3)c(-c3ccncc3)[nH]2)cc1OCCN(C(C)C)C(C)C [TCMDC-140736],2.982%
5,O=C(c1ccc(-c2ccccn2)s1)N1CCc2cc3nccc(N4CCN5CCC[C@H]5C4)c3cc21 [TCMDC-140047],34.48%
6,FC(F)(F)c1ccc2nc(-c3cccc(-c4cccc(CNCCc5ccncc5)c4)c3)[nH]c2c1 [TCMDC-132847],78.26%
7,COc1ccc2c(Nc3ccc(N4CCN(C)CC4)cc3)cc(C)nc2c1 [TCMDC-123914],63.09%
8,CCCCCCN1CCN(Cc2cccc(NC(=O)c3cc4ccccc4s3)c2)CC1 [TCMDC-134621],-21.73%
9,Cc1cccc(Cn2ccc3c4c(N)nc(N)nc4ccc32)c1 [TCMDC-137814],60.36%
10,CC(O)C1CCCCN1C(=O)c1cccc(-c2cccc(-c3nc4ccccc4[nH]3)c2)c1 (stereo not drawn) [TCMDC-132313],8.745%
11,Cc1cc(-c2ccc(NC(=O)N3CCc4cc(Cl)c(N5CCN(C)CC5)cc43)cc2)ccc1C#N [TCMDC-139292],55.12%
12,CN1CCC(N(C)C(=O)C=Cc2cn(-c3ccccc3)nc2-c2cc3ccccc3o2)CC1 [TCMDC-124569],79.49%
13,COc1ccccc1C1CC(c2ccc(C)cc2)=NN1C(=O)c1ccccc1 (stereo not drawn) [TCMDC-123887],21.23%
14,C=CCc1cc(Br)ccc1OCCCON1C(N)=NC(N)=NC1(C)C [TCMDC-131341],13.45%
15,COc1ccccc1CCNc1nc(C)cc(N[C@@H](CC(C)C)C(=O)NCc2cccc(F)c2)n1 [TCMDC-134863],80.77%
16,COc1cc(Nc2nc(N)c3cc(OC)c(OC)cc3n2)cc(OC)c1.Cl [TCMDC-131884],-87.65%
17,O=C(Nc1cc(Cl)cc(Cl)c1)c1cc(Cl)c(=O)n(Cc2cccc(Cl)c2)c1 [TCMDC-123809],-55.71%
18,CC1CN(c2cnn(C/C=C/c3ccc(NC(=O)c4ccc5nonc5c4)cc3)c(=O)c2Cl)CC(C)N1 (stereo not drawn) [TCMDC-132468],104.2%
19,CC[C@H]1CN(CCCC(=O)c2ccccc2)CC[C@H]1CCCc1ccnc2ccc(OC(=O)c3ccccc3)cc12 [TCMDC-131478],92.9%
20,CN1CCC(N(Cc2ccc(-c3ccc(C(F)(F)F)cc3)nc2)C(=O)Cn2c(CCc3cccc(F)c3F)cc(=O)c3ccccc32)CC1 [TCMDC-141407],27.49%
21,O=C(N[C@H]1CCN(CCc2ccc(O[C@H]3CCNC3)cc2)C1)c1ccc(Cl)c(Cl)c1 [TCMDC-141066],34.25%
